Test results reported in PubChem BioAssay (EPA / NIEHS).
Results filed as inconclusive are left out. Calls of active or inactive are those of the source. Rule for the calls: active = hit-call score of the fitted dose curve at least 0.9, where 1 is the maximum; inconclusive = response in the unintended direction; inactive = score below 0.9.

The molecules below were run against human Vitamin D Receptor (VDR), VDR (gene 7421) (UniProt P11473) (assay: ATG_VDR_TRANS: Attagene TRANS-FACTORIAL HepG2 Assay for human Vitamin D Receptor (VDR) (AID 2283022)).
Sequence of human Vitamin D Receptor (VDR), VDR (gene 7421) (P11473 whole entry, looked up): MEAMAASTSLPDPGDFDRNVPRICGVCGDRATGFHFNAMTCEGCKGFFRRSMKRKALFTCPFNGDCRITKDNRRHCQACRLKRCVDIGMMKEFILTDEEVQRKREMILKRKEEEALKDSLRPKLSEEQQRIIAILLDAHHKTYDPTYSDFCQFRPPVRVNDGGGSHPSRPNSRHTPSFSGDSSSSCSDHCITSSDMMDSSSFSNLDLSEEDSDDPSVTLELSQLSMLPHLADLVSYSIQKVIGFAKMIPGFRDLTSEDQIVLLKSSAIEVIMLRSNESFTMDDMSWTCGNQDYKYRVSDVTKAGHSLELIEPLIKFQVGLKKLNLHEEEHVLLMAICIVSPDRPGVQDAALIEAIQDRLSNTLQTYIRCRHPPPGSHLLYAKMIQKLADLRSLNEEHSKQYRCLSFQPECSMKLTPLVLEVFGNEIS
Protocol: ATG_TRANS is a cell-based, multiplexed-readout assay that uses HepG2, a human liver cell line, with measurements taken at 24 hours after chemical dosing in a 24-well plate.ATG_VDR_TRANS is one of 30 assay component(s) measured or calculated from the ATG_TRANS assay. It is designed to make measurements of mRNA induction, a form of inducible reporter, as detected with fluorescence intensity signals by Reverse transcription polymerase chain reaction (RT-PCR) and Capillary electrophoresis technology.Data from the assay component ATG_VDR_TRANS was analyzed into 1 assay endpoint. This assay endpoint, ATG_VDR_TRANS, was analyzed in the positive analysis fitting direction relative to DMSO as the negative control and baseline of activity. Using a type of inducible reporter, measures of mRNA for gain-of-signal activity can be used to understand the reporter gene at the transcription factor-level as they relate to the gene VDR. Furthermore, this assay endpoint can be referred to as a primary readout, because this assay has produced multiple assay endpoints where this one serves a reporter gene function. To generalize the intended target to other relatable targets, this assay endpoint is annotated to the nuclear receptor intended target family, where the subfamily is non-steroidal.
Human liver HepG2 cells are transiently transfected with multiple reporter transcription units (MRTUs) in 6-well plates using FuGene 6 reagent (Roche; 3 ml FuGene/1 mg DNA). The MRTU constructs are regulated by a cis-regulating element (promoter). […] A major difference between the CIS and TRANS system is that in CIS activities of endogenous TFs are measured, whereas the TRANS assay evaluates changes in activities of exogenous, chimeric NR-Gal4 proteins. […] At the end of 24 hour incubation, total RNA was isolated using TriZol reagent (Invitrogen). The isolated RNA is then reverse-transcribed using oligo(dT) primer and Mo-MLV reverse transcriptase (Invitrogen) with DNAse I (Ambion) treatment for 30 min. The one-tenth of the produced cDNA was amplified by PCR using Taq DNA polymerase (Invitrogen) and two reporter sequence-specific primers. The PCR products were fluorescently labeled by primer extension with 6-arboxyfluorescein (6-FAM) 5'-labeled reporter sequence-specific primer (2 min at 95 C, 20 s at 68 C and 10 min at 72 C) and these products were digested with 5U of HpaI (New England Biolabs) for 2h at 37 C. The fragments were purified using Qiaquick PCR columns (Qiagen), analyzed on an ABI 3130xL genetic analyzer (Applied Biosystems) with peak positions identified by using a set of X-rhodamine (ROX)-labeled MapMarker1000 molecular weight standards (BioVentures). The raw capillary electrophoresis data was processed using Attagraph software (Attagene).
In the case of `CCOP(=S)(OCC)O/N=C(\C#N)c1ccccc1`, the outcome is reported as “inactive”.
For `C=CC(Cl)CCl` (stereo not given), the outcome was “inactive”.
`Cc1ccc(OP(=O)(Oc2ccc(C)cc2C)Oc2ccc(C)cc2C)c(C)c1` was tested, and the outcome was “inactive”.
`CC(C)(c1ccc(O)c(-c2ccccc2)c1)c1ccc(O)c(-c2ccccc2)c1` was tested, and the outcome was “inactive”.
For `CCCCOP(=O)(CCCC)OCCCC`, the outcome was “inactive”.
`Clc1cccc(Cl)c1` was tested, and the outcome was “inactive”.
`Nc1cccnc1` was tested, and the outcome was “inactive”.
For `C[N+](C)(C)Cc1ccccc1`, the outcome was “inactive”.
With `N#CCC#N` the outcome was “inactive”.
`CCCCN(CCCC)C(=S)S` was tested, and the outcome was “inactive”.
`CC(C)(C)c1cc([N+](=O)[O-])cc(C(C)(C)C)c1O` was tested, and the outcome was “inactive”.
For `O=NN1CCCCCC1`, the outcome was “inactive”.
In the case of `CCOC(=O)c1ccccc1S(=O)(=O)NC(=O)Nc1nc(Cl)cc(OC)n1`, the outcome is reported as “inactive”.
For `O=C(Cl)OCCOCCOC(=O)Cl`, the outcome was “inactive”.
`CCOC(=O)Cc1ccccc1` was tested, and the outcome was “inactive”.
`O=C(CCl)NCO` was tested, and the outcome was “inactive”.
With `O=S(=O)(F)C(F)(F)C(F)(F)C(F)(F)C(F)(F)F` the outcome was “inactive”.
`CC1(C)COP(Oc2ccccc2)OC1` was tested, and the outcome was “inactive”.
For `COC(F)(C(F)(F)C(F)(F)F)C(F)(C(F)(F)F)C(F)(F)F` (stereo not given), the outcome was “inactive”.
For `C[C@]12CC[C@@H](O)C[C@@H]1CC[C@@H]1[C@@H]2CC[C@]2(C)C(=O)CC[C@@H]12`, the outcome was “inactive”.
For `COCCl`, the outcome was “inactive”.
For `Cc1cccc(OP(=O)(Oc2cccc(C)c2)Oc2cccc(C)c2)c1`, the outcome was “inactive”.
In the case of `c1cc[c]([Sb]([c]2ccccc2)[c]2ccccc2)cc1`, the outcome is reported as “inactive”.
With `CCCCN(CCCC)C(=S)[S-].CCCCN(CCCC)C(=S)[S-].[Ni+2]` the outcome was “inactive”.
With `CN(N=O)C(N)=O` the outcome was “inactive”.
`O=c1[nH]c2ccccc2n1C1CCN(CCCC(c2ccc(F)cc2)c2ccc(F)cc2)CC1` was tested, and the outcome was “inactive”.
With `O=C(NC(=O)c1c(F)cccc1F)Nc1cc(Cl)c(Oc2ncc(C(F)(F)F)cc2Cl)c(Cl)c1` the outcome was “inactive”.
For `ClCc1ccccc1CCl`, the outcome was “inactive”.
In the case of `OC(c1ccc(Cl)cc1)(c1ccc(Cl)cc1)c1cccnc1`, the outcome is reported as “inactive”.
`c1ccc2sc(SNC3CCCCC3)nc2c1` was tested, and the outcome was “inactive”.
With `FC(F)OCC(F)(F)C(F)(F)F` the outcome was “inactive”.
In the case of `CC(C)(COCC1CO1)COCC1CO1` (stereo not given), the outcome is reported as “inactive”.
In the case of `CCOc1ccc(N)cc1`, the outcome is reported as “inactive”.
For `CCCCS(=O)(=O)Cl`, the outcome was “inactive”.
In the case of `C=C(C)C(=O)OCCCCOC(=O)C(=C)C`, the outcome is reported as “inactive”.
`COc1nn(C(=O)NS(=O)(=O)c2ccccc2OC(F)(F)F)c(=O)n1C` was tested, and the outcome was “inactive”.
With `O=c1oc2ccccc2c(O)c1C(CC(O)c1ccc(-c2ccc(Br)cc2)cc1)c1ccccc1` (stereo not given) the outcome was “inactive”.
With `CCCCCCCCCCCCCCC(Br)C(=O)O` (stereo not given) the outcome was “inactive”.
In the case of `O=C(O)C1(c2ccc3c(c2)OC[C@H](Cc2ccc(-c4ccccc4)cc2)[C@H]3O)CCCC1`, the outcome is reported as “inactive”.
With `COC(=O)c1cc(Oc2ccc(Cl)cc2Cl)ccc1[N+](=O)[O-]` the outcome was “inactive”.
